# Results from PubChem BioAssay.
# Several values for one entry are separate records, joined by “and”; a condition that tells them apart may be missing. Identical values can stand only once. Where a structure was tested more than once in an assay, its records may differ in their call. Activity calls are given as the source filed them. Cut-off read from the data, not from the text of the source, unless noted: active = inhibition above about 80%; inactive = the rest.
# Columns and labels:
# [1] = viability loss with induced miR-34 in A549 – imaging, A549 dox-inducible miR-34, nuclei and caspase counts, primary screen (AID 1347080;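 active = compounds whose cell count with miR-34 switched on is under 0.7 times the count with it off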); conditions: A549 miR-34 inducible, Hoechst nuclei count, 48 h
# [2] = MELAS cybrid and Rieske KO viability enhancers – cell-based, MELAS cybrids, Rieske KO mouse fibroblasts, CellTiter-Glo, primary screen (AID 1508586;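 active = mean z-score across replicates of 1.96 or higher in either the MELAS or the Rieske mutant cell line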;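 note: z relative to plate mean and SD of compound and empty wells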); conditions: low glucose
# [3] = growth inhibition, single agent or in combination, cell-based, chromothripsis tumors, cisplatin or BGB combos (AID 1671449); conditions: LFS_MB_P medulloblastoma cells;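 note: cells exposed for 96 hours; 0% = vehicle DMSO and 100% = killing by high DMSO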
# [4] = growth inhibition, single agent and combos, cell-based, chromothripsis tumors, cisplatin or BGB combos (AID 1671450); conditions: HDN33 neuroblastoma cells, stronger effect = higher value;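 note: cells exposed to compound for four days; 0% = vehicle DMSO and 100% = cell killing by high DMSO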
# [5] = growth inhibition, single agents and combos, ICB984, cell-based, cisplatin or BGB combos, synergistic combos for chromothripsis tumors (AID 1671451; call rule not given here;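 note: cells exposed for 96 hours before readout; 0% = vehicle DMSO and 100% = killing by high DMSO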); conditions: ICB984 medulloblastoma cells, drug combinations, stronger effect = higher value
# [6] = growth inhibition, single agents and combos, LFS_MB_1R, cell-based, cisplatin or BGB combos, synergistic combos for chromothripsis tumors (AID 1671452); conditions: LFS_MB_1R medulloblastoma cells, stronger effect = higher value;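 note: cells exposed for 96 hours before readout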
# [7] = growth inhibition, single agents and combos, HTB85, cell-based, BGB or cisplatin IC20 combos, synergistic combos for chromothripsis tumors (AID 1671453); conditions: HTB85 osteosarcoma cells, drug combinations, stronger effect = higher value;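 note: cells exposed for 96 hours before readout; 0% = vehicle DMSO and 100% = high DMSO killing control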
# [8] = growth inhibition, single agents and combos, CRL2098, cell-based, BGB or cisplatin IC20 combos, synergistic combos for chromothripsis tumors (AID 1671454); conditions: CRL2098 osteosarcoma cells, drug combinations, stronger effect = higher value;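 note: cells exposed for 96 h before readout; 0% = vehicle DMSO and 100% = killing by high DMSO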
# [9] = growth inhibition, single agents and combos, HD-MB03, cell-based, BGB or cisplatin IC20 combos, synergistic combos for chromothripsis tumors (AID 1671455; in the data active = inhibition above about 83%;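 note: 0% = vehicle DMSO and 100% = high DMSO as cytotoxic control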); conditions: HD-MB03 medulloblastoma cells, stronger effect = higher value
# [10] = growth inhibition, single agents and combos, UWB1.289, cell-based, BGB or cisplatin combos, synergistic combos for chromothripsis tumors (AID 1671456); conditions: UWB1.289 ovarian carcinoma cells, stronger effect = higher value;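 note: cells exposed to compound for four days; 0% = vehicle DMSO and 100% = killing by high DMSO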
# [11] = growth inhibition, single agents and combos, LFS_MB_2R, cell-based, cisplatin combos, synergistic combos for chromothripsis tumors (AID 1671457); conditions: LFS_MB_2R medulloblastoma cells, stronger effect = higher value;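 note: cells exposed to compound for four days before readout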
# [12] = growth inhibition, MDA-MB-436, cell-based, BGB or cisplatin combos, synergistic combos for chromothripsis tumors (AID 1671458; call rule not given here;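 note: cells exposed for 96 hours; 0% = vehicle DMSO and 100% = killing by high DMSO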); conditions: MDA-MB-436 breast carcinoma growth inhibition, drug combinations, stronger effect = higher value
# [13] = UWB1.289_BRCA1 ovarian cancer growth, cell-based, BGB or cisplatin combinations (AID 1671459); conditions: UWB1.289 BRCA1 ovarian carcinoma, drug combinations, stronger effect = higher value
# [14] = drug combination toxicity in non-malignant astrocytes – cell-based, BGB or cisplatin IC20 combos, cytotoxicity control for chromothriptic childhood tumor combination screen (AID 1671460); conditions: Human astrocytes, viability inhibition, drug combinations, at 0.5 µM, stronger effect = higher value;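 note: cells exposed to compounds for 96 hours before viability readout; 0% = vehicle and 100% = killing control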
# [15] = BT084 cell growth, single and combined drugs, ICGC_MB145, cisplatin and BGB IC40 combos (AID 1671461); conditions: BT084 medulloblastoma cells, drug combinations, stronger effect = higher value;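 note: cells exposed to drugs for 96 hours; 0% = vehicle DMSO and 100% = high DMSO full killing control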
# [16] = RCMB18 cell growth, single agent and combined, cisplatin and BGB IC40 combos (AID 1671462); conditions: RCMB18 medulloblastoma cells, stronger effect = higher value;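 note: cells exposed to compound for four days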
# [17] = CRL1545 cell growth, single agent and combined, cisplatin and BGB IC20 combos (AID 1671464); conditions: CRL1545 osteosarcoma cells, stronger effect = higher value;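 note: cells exposed to compound for 96 hours before readout; 0% = vehicle DMSO and 100% = high DMSO killing control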
# [18] = stronger effect = lower value, cell number ratio, induced over uninduced
# [19] = measured here: relative caspase fold change +Dox/-Dox
# [20] = measured here: total cells with miR-34 induction, stronger effect = lower value
# [21] = measured here: total cells without miR-34 induction
# [22] = MELAS cybrid survival, CellTiter-Glo 48 h, stronger effect = higher value
# [23] = Rieske KO mouse fibroblast survival, CellTiter-Glo 72 h
# [24] = at 0.5 µM, stronger effect = higher value
# [25] = measured here: combination with BGB IC20, at 0.005 µM
# [26] = measured here: combination with BGB IC40, at 0.005 µM
# [27] = measured here: combination with BGB IC40, at 0.05 µM
# [28] = measured here: combination with cisplatin, at 0.5 µM, stronger effect = higher value
# [29] = measured here: combination with cisplatin, at 5 µM, stronger effect = higher value
# [30] = measured here: with BGB IC20 combination, at 0.5 µM
# [31] = measured here: with cisplatin IC20 combination, at 0.5 µM
# [32] = measured here: 5 uM single agent, at 5 µM
# [33] = measured here: combination with cisplatin, at 0.5 µM
# [34] = measured here: combination with cisplatin, at 5 µM
# [35] = measured here: with BGB IC20, at 0.5 µM
# [36] = measured here: with BGB IC20, at 5 µM
# [37] = measured here: with cisplatin IC20, at 0.5 µM
# [38] = measured here: with cisplatin IC20, at 5 µM
# [39] = measured here: combination with BGB at IC20, at 0.5 µM
# [40] = measured here: combination with cisplatin at IC20, at 0.5 µM
# [41] = measured here: combo with BGB at IC20, at 0.5 µM
# [42] = measured here: combo with cisplatin at IC20, at 0.5 µM
# [43] = measured here: inhibition with BGB combination, at 0.05 µM
# [44] = measured here: inhibition with cisplatin combination, at 0.05 µM
# [45] = measured here: BGB combination, at 0.5 µM
# [46] = measured here: BGB combination, at 5 µM
# [47] = measured here: cisplatin combination, at 0.5 µM
# [48] = measured here: cisplatin combination, at 5 µM
# [49] = BGB combination, concentration series, at 5 µM
# [50] = cisplatin combination, concentration series, at 5 µM
# [51] = measured here: combo with BGB IC20
# [52] = measured here: combo with cisplatin IC20
smiles,measurement,setting,value
CC(Oc1cc(-c2cnn(C3CCNCC3)c2)cnc1N)c1c(Cl)ccc(F)c1Cl (centres undefined),fold change,[1]; [18],0.89 (inactive) and 0.888 (inactive)
same,fold change,[1]; [19],0.695 and 1.44
same,cell count,[1]; [20],6060 and 1510
same,cell count,[1]; [21],6810 and 1700
same,z-score,[2]; [22],-0.618 (inactive) and 0.388 (inactive)
same,z-score,[2]; [23],-0.613 and -1.18
same,inhibition,[3]; [24],-14.5% (inactive)
same,inhibition,[3]; [25],-15.8%
same,inhibition,[3]; [26],-3.96%
same,inhibition,[3]; [27],-10.8%
same,inhibition,[3]; [28],-18.2%
same,inhibition,[3]; [29],-60.7%
same,inhibition,"[4]; BGB combo, at 5 µM",54.9%
same,inhibition,[4]; at 0.5 µM,3.71% (inactive)
same,inhibition,"[4]; cisplatin combo, at 5 µM",68.7%
same,inhibition,[4]; [30],-2.84%
same,inhibition,[4]; [31],14.2%
same,inhibition,"[4]; single agent, at 5 µM",74.1%
same,inhibition,"[5]; BGB IC20 combo, at 0.005 µM",9.17%
same,inhibition,"[5]; BGB IC40 combo, at 0.005 µM",-17.8%
same,inhibition,"[5]; BGB IC40 combo, at 0.05 µM",44.6%
same,inhibition,[5]; at 0.5 µM,-13.1% (inactive)
same,inhibition,"[5]; cisplatin combo, at 0.05 µM",42.6%
same,inhibition,"[5]; cisplatin combo, at 0.5 µM",-13.5%
same,inhibition,"[5]; cisplatin combo, at 5 µM",-41.4%
same,inhibition,[5]; [32],-10.6%
same,inhibition,[6]; at 0.5 µM,-9.48% (inactive)
same,inhibition,[6]; [27],5.36%
same,inhibition,[6]; [33],-34%
same,inhibition,[6]; [34],26.2%
same,inhibition,[7]; at 0.5 µM,2.72% (inactive)
same,inhibition,[7]; [35],0.991%
same,inhibition,[7]; [36],44.7%
same,inhibition,[7]; [37],4.34%
same,inhibition,[7]; [38],12.6%
same,inhibition,"[7]; single agent, at 5 µM",47.7%
same,inhibition,[8]; at 0.5 µM,-32.5% (inactive)
same,inhibition,[8]; [39],-20.2%
same,inhibition,[8]; [40],-64.1%
same,inhibition,[9]; at 0.5 µM,3.43% (inactive)
same,inhibition,[9]; [41],-2.99%
same,inhibition,[9]; [42],13.3%
same,inhibition,[10]; at 0.5 µM,11.5% (inactive)
same,inhibition,[10]; [43],17.9%
same,inhibition,[10]; [44],12.8%
same,inhibition,[11]; at 0.5 µM,-6.87% (inactive)
same,inhibition,[11]; [33],-10.6%
same,inhibition,[11]; [34],26.8%
same,inhibition,[12]; at 0.5 µM,2.15% (inactive)
same,inhibition,[12]; [45],0.074%
same,inhibition,[12]; [46],18.2%
same,inhibition,[12]; [47],3.61%
same,inhibition,[12]; [48],29.4%
same,inhibition,[13]; [49],53.7%
same,inhibition,[13]; at 0.5 µM,8.71% (inactive)
same,inhibition,[13]; [50],38.8%
same,inhibition,[14],-2.23% (inactive)
same,inhibition,[14]; [51],-5.88%
same,inhibition,[14]; [52],-4.28%
same,inhibition,[15]; at 0.5 µM,5.1% (inactive)
same,inhibition,"[15]; cisplatin combination, at 0.5 µM",-5.89%
same,inhibition,"[15]; cisplatin combination, at 5 µM",96.5%
same,inhibition,"[15]; measured here: BGB IC40 combination 0.05 uM, at 0.05 µM",-35.9%
same,inhibition,"[15]; single agent, at 5 µM",55.8%
same,inhibition,[16]; at 0.5 µM,16.2% (inactive)
same,inhibition,"[16]; cisplatin combo, at 5 µM",34.5%
same,inhibition,"[16]; measured here: BGB IC40 combination, at 0.05 µM",5.63%
same,inhibition,[16]; [33],33%
same,inhibition,"[16]; single agent, at 5 µM",51.6%
same,inhibition,[17]; at 0.5 µM,-10% (inactive)
same,inhibition,[17]; [30],-14.1%
same,inhibition,[17]; [31],-9.79%
same,inhibition,"[17]; single agent, at 0.05 µM",7.84%
same,inhibition,"[17]; single agent, at 5 µM",64%
COc1ccc(CC(N)C(=O)NC2C(CO)OC(n3cnc4c(N(C)C)ncnc43)C2O)cc1 (centres undefined),fold change,[1]; [18],1 (inactive)
same,fold change,[1]; [19],0.403
same,cell count,[1]; [20],798
same,cell count,[1]; [21],796
same,z-score,[2]; [22],-0.998 (inactive)
same,z-score,[2]; [23],-2.06
same,inhibition,[3]; [24],-25.1% (inactive) and 6.28% (inactive)
same,inhibition,[3]; [25],7.23% and -8.63%
same,inhibition,[3]; [26],-30.8% and -22.1%
same,inhibition,[3]; [27],-25.1% and 4.36%
same,inhibition,[3]; [28],-20.6% and 32.4%
same,inhibition,[3]; [29],120% and 124%
same,inhibition,"[4]; BGB combo, at 5 µM",100% and 99.9%
same,inhibition,[4]; at 0.5 µM,75.5% (inactive) and 96.4% (active)
same,inhibition,"[4]; cisplatin combo, at 5 µM",99.9% and 100%
same,inhibition,[4]; [30],78.8% and 94.9%
same,inhibition,[4]; [31],74% and 96.7%
same,inhibition,"[4]; single agent, at 5 µM",99.9% and 100%
same,inhibition,"[5]; BGB IC20 combo, at 0.005 µM",14.3% and 49.6%
same,inhibition,"[5]; BGB IC40 combo, at 0.005 µM",37% and 55.6%
same,inhibition,"[5]; BGB IC40 combo, at 0.05 µM",100%
same,inhibition,[5]; at 0.5 µM,-26.8% (inactive) and -23.9% (inactive)
same,inhibition,"[5]; cisplatin combo, at 0.05 µM",101% and 100%
same,inhibition,"[5]; cisplatin combo, at 0.5 µM",-24.2% and -19.9%
same,inhibition,"[5]; cisplatin combo, at 5 µM",-8.56% and -29.6%
same,inhibition,[5]; [32],-9.41% and -1.15%
same,inhibition,[6]; at 0.5 µM,31.4% (inactive) and 64.5% (inactive)
same,inhibition,[6]; [27],0.687% and -51.1%
same,inhibition,[6]; [33],59.4% and 79.7%
same,inhibition,[6]; [34],102% and 99%
same,inhibition,[7]; at 0.5 µM,82.9% (active) and 95.9% (active)
same,inhibition,[7]; [35],84.1% and 96.2%
same,inhibition,[7]; [36],100%
same,inhibition,[7]; [37],80.8% and 96.9%
same,inhibition,[7]; [38],99.9% and 100%
same,inhibition,"[7]; single agent, at 5 µM",100%
same,inhibition,[8]; at 0.5 µM,56.1% (inactive) and 91.8% (active)
same,inhibition,[8]; [39],67.8% and 88.9%
same,inhibition,[8]; [40],54.9% and 94.1%
same,inhibition,[9]; at 0.5 µM,87.7% (active) and 99.6% (active)
same,inhibition,[9]; [41],88.7% and 99.3%
same,inhibition,[9]; [42],91.5% and 99.7%
same,inhibition,[10]; at 0.5 µM,50% (inactive) and 83.6% (active)
same,inhibition,[10]; [43],-13.6% and -16.5%
same,inhibition,[10]; [44],-12.2% and -18.5%
same,inhibition,[11]; at 0.5 µM,29.8% (inactive) and 56.9% (inactive)
same,inhibition,[11]; [33],55.5% and 77.6%
same,inhibition,[11]; [34],108% and 104%
same,inhibition,[12]; at 0.5 µM,57.5% (inactive) and 76.7% (inactive)
same,inhibition,[12]; [45],54.4% and 71.5%
same,inhibition,[12]; [46],97.5% and 96%
same,inhibition,[12]; [47],53% and 76.1%
same,inhibition,[12]; [48],98.3% and 97.8%
same,inhibition,[13]; [49],117% and 113%
same,inhibition,[13]; at 0.5 µM,59% (inactive) and 95.4% (active)
same,inhibition,[13]; [50],117% and 111%
same,inhibition,[14],40.4% (inactive) and 94.2% (active)
same,inhibition,[14]; [51],44.5% and 93.9%
same,inhibition,[14]; [52],14.8% and 91.4%
same,inhibition,[15]; at 0.5 µM,25.7% (inactive) and 46.2% (inactive)
